# Source: PubChem (National Center for Advancing Translational Sciences (NCATS))
# Only some compounds are listed: those with a hit (about 13% of all), similar ones and a draw of the others.
# Pf growth 96h = P. falciparum growth inhibition at 96 hours. Potency, µM (series often up to 28.7 µM), inactives show at the top dose activity change, negative = inhibition, hits mostly inhibitors. P. falciparum luciferase reporter growth, 96 h. 6.9% of 320,000 active. AID 504834; also: potency is read from the fitted curve at half-maximal effect
#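 Erythrocytes infected with luciferase-expressing P. falciparum were dispensed at 2% hematocrit and 0.05% parasitemia (final), then incubated with compounds 96 hours at 37 C in 5% CO2. Luminescence after detection reagent addition reported growth.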
# HCV inhibitor = HCV inhibition. Huh7.5.1 HCVcc-Cre infection, luciferase reporter, 44 h. Potency, µM (doses to about 41.8 µM), for inactives: at the top dose activity change, negative = inhibition, hits mostly inhibitors. 3.4% of 340,000 active. AID 651820; also: potency is read from the fitted curve at half-maximal effect
#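 Cells seeded at 1,000/well and cultured 4 h, then compounds added followed by HCVcc-Cre virus (~0.5 moi). After 44 h further culture, luciferase substrate was added, plates held 15 min at room temperature, and luminescence read for 15 sec.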
# HCMV inh = human cytomegalovirus inhibition; HFF cells, HCMV-luciferase reporter, 72 h; active compounds read low; activity change, negative = inhibition, % at 57.5 µM; 4.5% of 410,000 active; in the data active = activity change below about -60%; inconclusive = no clear call, values can overlap the other calls; inactive = above about -39%
#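 After 16 h attachment at 37C, HFF cells received test compound and HCMV-luciferase (1 PFU/cell); reporter luminescence read 72 h later, data normalized against buffer-only and known inhibitor Salinomycin.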
# Pf growth 48h = inhibits P. falciparum growth in the first generation, 48 h | 5.9% of 310,000 active | P. falciparum luciferase growth in erythrocytes, 48 h | Potency, µM (series often up to 28.7 µM), inactives show at the top dose activity change, negative = inhibition, actives largely listed as inhibitors; also: potency is read from the fitted curve at half-maximal effect
#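 Read-out is firefly luciferase luminescence from an integrated reporter in P. falciparum, so falling signal marks reduced parasite growth. Infected erythrocytes were at 2% hematocrit and 0.1% parasitemia (final) in Albumax-supplemented RPMI 1640.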
# Active calls of the source: *; ? = inconclusive; . = no result given; [ ] = remark or other dose. Unless noted, calls follow the shape of the dose curve; as a rule, active = well fitted inhibition curve with a large enough effect; inconclusive = small, poorly fitted or top-dose-only effect, or another doubt; inactive = no such curve, though single readings can be large or run the other way. % is scaled to controls: 0 for no effect and ±100 for the full control effect.
SMILES,Pf growth 96h,HCV inhibitor,HCMV inh,Pf growth 48h
CCOC(=O)N1CCN(C(=O)c2c(C)nn(-c3cccc(C)c3)c2-n2cccc2)CC1,.,.,0,.
CC(=O)N1CCc2c(sc3c2c(=O)n(CCc2ccccc2)c(=O)n3Cc2cccc(C)c2)C1,.,.,-1,.
O=C(NCCC1=CCCCC1)c1ccc2c(c1)N(Cc1ccccc1)C(=O)c1ccccc1S2(=O)=O,.,.,-19,.
COc1ccc(N(C(=O)c2csnn2)C(C(=O)NC2CCCC2)c2cccs2)cc1 (stereo unspecified),1.5µM*,1%,-5,-9%
CCCCCCC(=O)Nc1nc(C)c(-c2csc(Nc3ccc(Cl)cc3)n2)s1,2.9µM*,5%[8.37 µM],.,10µM*
CCN(CC)S(=O)(=O)c1cc(NC(=O)C(C)N2CCN(c3ccccn3)CC2)ccc1C (stereo unspecified),3.7µM*,?,-29,12µM*
Cc1ccc(-c2nnc(Nc3ccc(C(N)=O)cc3)c3ccccc23)cc1S(N)(=O)=O,.,.,-16,.
COc1ccc2c(c1)c1c(c(=O)n(CCc3ccccc3)c(=O)n1Cc1ccc(Cl)cc1)n2C,.,.,33,.
